# DAX1 inh-1 = DAX1 (NR0B1) inhibitors on StAR promoter, primary screen, cell-based, luminescence, SF-1 (NR5A1), full-length DAX-1; HEK293T StAR-luciferase reporter, SF-1/DAX-1 repression relief; inhibition, % at 6.8 µM; 370,000 tested, 1.1% active; AID 652010, 2013;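 active means inhibition above the mean over all tested compounds plus 3 SD, cut at about 3.6% in these data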;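 further: 0% = DAX-1 cells with DMSO and 100% = cells lacking DAX-1 with DMSO; higher inhibition means more luminescence from relief of DAX-1 repression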
# hcDAF-12 act = H. contortus DAF-12 nuclear receptor activators, primary screen, cell-based, luminescence, HEK293, lit1-tk-luc reporter; 370,000 tested, 1.4% active; HEK293 hcDAF-12 lit1-tk-luc reporter; 0% DMSO, 100% Δ7-dafachronic acid; activation, % at 6.8 µM;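 active means activation above the mean of all tested compounds plus 3 SD, cut at about 5.5% in these data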;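 further: 100% = response to 3 µM Δ7-dafachronic acid high control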
# ssDAF12 agonist = S. stercoralis DAF-12 nuclear receptor activators, primary screen, cell-based, luminescence, HEK293, GRIP1 co-expression, lit1-tk-luc; AID 652126, 2013; 370,000 tested, 1% active; HEK293 ssDAF-12/GRIP1 lit1-tk-luc reporter; % of 3 µM dafachronic acid response; activation, % at 6.8 µM; Nuclear hormone receptor DAF-12 (Strongyloides stercoralis);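 active means activation above the mean over all tested compounds plus 3 SD, cut at about 0.9% in these data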;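 further: 0% = DMSO-only wells and 100% = 3 µM delta7-dafachronic acid wells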
# DAX1 inh-2 = DAX1 (NR0B1) inhibitors, primary screen, cell-based, HEK293, Gal4-DAX1, luciferase luminescence. 340,000 tested, 0.99% active. AID 504766, 2011. inhibition, % at 6.75 µM. HEK293 Gal4-DAX1 luciferase reporter;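 active means inhibition above the mean over all tested compounds plus 3 SD, cut at about 4.2% in these data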;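 further: 0% = DAX1-transfected cells with DMSO and 100% = empty-vector control cells with DMSO; inhibition shows as a rise in luminescence from relieved DAX1 repression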
# Target sequence (P51843 207-470 limits assumed): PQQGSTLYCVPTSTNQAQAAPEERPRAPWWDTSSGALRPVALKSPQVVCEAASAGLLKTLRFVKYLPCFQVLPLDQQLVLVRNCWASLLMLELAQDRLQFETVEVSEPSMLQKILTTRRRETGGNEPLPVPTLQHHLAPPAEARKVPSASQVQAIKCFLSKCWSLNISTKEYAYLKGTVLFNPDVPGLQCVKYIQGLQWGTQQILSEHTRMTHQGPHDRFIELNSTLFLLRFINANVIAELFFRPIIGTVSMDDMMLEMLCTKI
# AHR act = AHR activators, primary screen, cell-based, luminescence, luciferase reporter, human | 320,000 tested, 2.5% active | activation, % at 5 µM | Aryl hydrocarbon receptor (Homo sapiens), P35869 | AHR-responsive luciferase reporter cells | AID 2796, 2010; in the data active means activation above about 47%;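 further: 0% = vehicle wells and 100% = reference agonist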
# hgDAF12 agonist = H. glycines DAF-12 receptor agonists, primary screen, cell-based, luminescence, HEK293, GAL4 fusion, UAS-luciferase. HEK293 GAL4-hgDAF12 UAS-luciferase reporter, agonist luminescence; normalized to butyrate control. activation, % at 6.8 µM. 370,000 tested, 1.8% active. AID 687014, 2013;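 active means activation above a cutoff set at the mean of all screened compounds plus 3 SD, cut at about 10% in these data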;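 further: 0% = DMSO wells and 100% = sodium butyrate wells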
# LXRb hcDAF ctr = LXR agonists, Gal4 luciferase reporter, confirmation, counter-screen for hcDAF-12 agonist project, cell-based, luminescence, HEK293, H. contortus campaign | AID 743027, 2013 | 3,400 tested, under 10 active | HEK293 Gal4-LXR tk-luc reporter, 24 h; normalized: DMSO 0%, positive control 100% | activation, % at 6.8 µM | shares compounds with hcDAF-12 act;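 active means mean percent activation of the reporter above a cutoff set as the average over tested compounds plus their standard deviation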
# hcDAF12 conf = H. contortus DAF-12 receptor agonists, confirmation, cell-based, luminescence, HEK293, lit1-tk-luc, triplicate; shares compounds with hcDAF-12 act; AID 743032, 2013; activation, % at 6.8 µM; 3,400 tested, 61% active; HEK293 hcDAF-12 lit1-tk-luc reporter; % of Δ7-dafachronic acid response;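 active means mean activation across triplicate tests above the threshold derived from the earlier primary screen, cut at about 5.5% in these data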;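 further: 0% = DMSO only wells and 100% = 3 µM Δ7-dafachronic acid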
# Active calls of the source: *; nt = no result shown. This is a sample that favours compounds with a hit; in the whole collection about 5.7% have one here.
SMILES,DAX1 inh-1,hcDAF-12 act,ssDAF12 agonist,DAX1 inh-2,AHR act,hgDAF12 agonist,LXRb hcDAF ctr,hcDAF12 conf
Cc1cc(C)c2nc(/N=C(\N)NC(=O)c3ccccc3)nc(C)c2c1,1,6.9*,0,2,25,5,0,2
CCN(C(=S)Nc1ccccc1F)C1CCCCC1,0,0,-1,1,-1,-1,nt,nt
Cc1ccnc(NC(=S)NC(=O)c2cccs2)c1,4.3*,14*,2.1*,4,9,19*,2,11*
Cc1c(C(=O)Oc2ccc(-c3cnc4ccccc4n3)cc2)cccc1[N+](=O)[O-],0,-1,0,0,-2,1,nt,nt
CC(=O)c1ccc(OC(C)c2nc3ccccc3s2)cc1 (configuration not stated),0,7.7*,1.0*,2,15,5,0,9.6*
Cn1c(/C=C/c2cccc(Br)c2)nc2ccccc2c1=O,0,1,-1,-1,5,4,nt,nt
COc1cc2c(cc1NC(=O)C(C)Sc1cccc[n+]1[O-])oc1ccccc12 (configuration not stated),1,9.6*,0,1,99*,7,0,6
CCOc1ccc2nc(SCC(=O)c3ccc(Cl)s3)sc2c1,-1,-1,-1,0,5,3,nt,nt
Cc1occc1C(=O)N/N=C/C(Br)=C\c1ccccc1,2,8.8*,1,4,-2,11*,2,4
CCOC(=O)[C@]12CCCC=C1N(Cc1ccccc1)C(=O)[C@H](CC(=O)NCc1cccc(C(F)(F)F)c1)C2,0,3,-1,nt,nt,1,nt,nt
Cc1ccc(Nc2nc3ccccc3nc2-n2nc(C)cc2C)cc1,0,8.8*,0,0,7,6,0,2
Cc1ccc(S(=O)(=O)Nc2c(C(=O)O)[nH]c3ccccc23)c(C)c1,0,6.7*,1.1*,2,29,5,0,2
CCCc1cc(C(=O)Nc2ccc(F)c(Cl)c2)no1,1,2,-1,0,-7,4,nt,nt
COc1ccc(-c2cc(-c3ccccc3)no2)cc1,4.0*,11*,0.9*,-1,0,11*,2,11*
Cc1cnc(NC(=O)C2COc3ccccc3O2)s1 (configuration not stated),1,9.2*,-1,-3,4,4,1,7.2*
Cc1ccc(CNc2nc3ccccc3n2C)o1,1,7.8*,1.1*,2,18,12*,1,8.3*
COc1cc(NC(=O)c2cnc(N)s2)cc(C(=O)Nc2cccc(C(F)(F)F)c2)c1,-2,-2,-2,0,27,4,nt,nt
Cc1cc(C)cc(NC(=O)c2cc3c(=O)n4ccccc4nc3s2)c1,0,-2,-1,-2,-15,1,nt,nt
CCn1cc(S(=O)(=O)c2ccc(OC)cc2)c(=O)c2cc(F)c(N3CCN(C)CC3)cc21,-3,-1,-2,0,0,1,nt,nt
Cc1cc2ccccn2c1C(=O)c1ccc(Cl)cc1,-1,-2,-1,-1,-10,2,nt,nt
